Test results reported in PubChem BioAssay (NCATS).
Inconclusive results are not listed. Activity calls are given as the source filed them. Calls come from the whole dose curve; as a rule, active = well fitted curve in the direction sought with a large enough effect; inconclusive = small, poorly fitted or top-dose-only effect, or another doubt; inactive = no such curve, though single readings can be large; an effect the other way counts as inactive or inconclusive.

Tests used:
[1] = test system: NIH3T3; test: qHTS assay to identify novel small-molecules to repurpose for Merkel cell carcinoma treatment (AID 1296009); settings: MCC and control cell lines, CellTiter-Glo viability, 72 h; series mostly up to 44.8 µM; note: nearly all actives have a fitted effect of over 60% in size; note: potency is the fitted concentration of half-maximal effect
How it was run: (§1)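 72 hr, 37 degree celsius; NPC 8-pt / MIPE 11-pt dose response; compound pinned in DMSO; CellTiter-Glo, 10 min RT, luminescence; normalized to no-cell and DMSO controls.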

[2] = test system: C33A; test: Primary qHTS to identify gynecologic anti-cancer compounds using libraries of approved drugs and bioactive compounds (AID 1345084); settings: Gynecologic cancer cell panel viability, ATPlite luminescence, 48 h; series mostly up to 57.5 µM; note: nearly all actives have a fitted effect of over 55% in size
How it was run: (§2)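 In this quantitative HTS, cell killing is estimated from loss of ATP-dependent luciferase light. Cells see five compound concentrations over a 48 h exposure.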

[3] = test system: CAOV3; test: as above; settings: Gynecologic cancer cell panel viability, ATPlite luminescence, 48 h; series mostly up to 57.5 µM
How it was run: as §2

[4] = test system: CASKI; test: as above; settings: Gynecologic cancer cell panel viability, ATPlite luminescence, 48 h; series mostly up to 57.5 µM
How it was run: as §2

[5] = test system: Es-2; test: as above; settings: Gynecologic cancer cell panel viability, ATPlite luminescence, 48 h; series mostly up to 57.5 µM
How it was run: as §2

[6] = test system: HeLa; test: as above; settings: Gynecologic cancer cell panel viability, ATPlite luminescence, 48 h; series mostly up to 57.5 µM
How it was run: as §2

[7] = test system: Hek293T; test: as above; settings: Gynecologic cancer cell panel viability, ATPlite luminescence, 48 h, control line for the selectivity index; series mostly up to 57.5 µM
How it was run: as §2

[8] = test system: JEG-3; test: as above; settings: Gynecologic cancer cell panel viability, ATPlite luminescence, 48 h; series mostly up to 57.5 µM
How it was run: as §2

[9] = test system: OV90; test: as above; settings: Gynecologic cancer cell panel viability, ATPlite luminescence, 48 h; series mostly up to 57.5 µM
How it was run: as §2

[10] = test system: PA-1; test: as above; settings: Gynecologic cancer cell panel viability, ATPlite luminescence, 48 h; series mostly up to 57.5 µM
How it was run: as §2

[11] = test system: SKOV3; test: as above; settings: Gynecologic cancer cell panel viability, ATPlite luminescence, 48 h; series mostly up to 57.5 µM
How it was run: as §2

[12] = test system: Tov-21-G; test: as above; settings: Gynecologic cancer cell panel viability, ATPlite luminescence, 48 h; series mostly up to 57.5 µM
How it was run: as §2

[13] = test system: Tov112D; test: as above; settings: Gynecologic cancer cell panel viability, ATPlite luminescence, 48 h; series mostly up to 57.5 µM
How it was run: as §2

[14] = test system: MKL-2; test: qHTS assay to identify novel small-molecules to repurpose for Merkel cell carcinoma treatment (AID 1296009); settings: MCC and control cell lines, CellTiter-Glo viability, 72 h; note: nearly all actives have a fitted effect of over 60% in size; note: potency is the fitted concentration of half-maximal effect
How it was run: as §1

[15] = test system: astro; test: Drug repurposing screens with cells derived from glioblastoma tumor samples (AID 1345199); settings: viability, ATP luminescence, 48 h; series mostly up to 45.9 µM; note: potency is the fitted concentration of half-maximal effect; nearly all actives have a fitted effect of over 40% in size
How it was run: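 Four patient lines of CD133+ GBM neurospheres were screened at several concentrations; hits were retested in those lines plus three slower-growing GBM lines, using 48-hour treatment and ATP-based viability.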

Measured: Potency

CN1CCN(C2=Nc3ccccc3Nc3ccc(OS(=O)(=O)C(F)(F)F)cc32)CC1
not listed: [14] | [15]
inactive: all other assays above

C[C@@H]1CN(CC(=O)N2CC(C)(C)c3ncc(Cc4ccc(F)cc4)cc32)[C@@H](CN2CCOC[C@H]2C)CN1
inactive: [1]

COc1ccc2cc(-c3cc(-c4cc(Cl)cc(Cl)c4)nn3C(C)c3ccc(C(=O)NCCC(=O)O)cc3)ccc2c1 (configuration not stated)
not listed: [14] | [15]
inactive: all other assays above

O=C(N[C@H]1CCN(C(=O)c2cc(C(F)(F)F)cc(C(F)(F)F)c2)[C@H](Cc2ccc(Cl)cc2)C1)c1ccnc2ccccc12
not listed: [14] | [15]
inactive: all other assays above

Oc1cccc(-c2c3nc(c(-c4cccc(O)c4)c4ccc([nH]4)c(-c4cccc(O)c4)c4nc(c(-c5cccc(O)c5)c5ccc2[nH]5)CC4)C=C3)c1
inactive: [4] | [8] | [11] | [13]
active: [14] 13.3 µM | [15] 25.1 µM

C1=Cc2ccccc2C(=C2CCN(CCCCc3nn[nH]n3)CC2)c2ccccc21
not listed: [14] | [15]
inactive: all other assays above

CCCN1CCC=C(c2cc(-c3ccc(C)cc3)no2)C1
not listed: [14] | [15]
inactive: all other assays above

CN(C)S(=O)(=O)c1ccc(NC(=S)N2CCC(C(O)(c3ccccc3)c3ccccc3)CC2)cc1
not listed: [14] | [15]
inactive: all other assays above

Cc1nnc(-c2ccc(-c3ccc(C(=O)Nc4ccc(O)c(N5CCN(C)CC5)c4)cc3)c(C)c2)o1
not listed: [14] | [15]
inactive: all other assays above

O=C(/C=C/c1ccccc1O)O[C@@H]1O[C@H](CO)[C@@H](O)[C@H](O)[C@H]1O
not listed: [14] | [15]
inactive: all other assays above

COC(=O)CC[C@@H](C)C1CCC2C3CCC4C[C@H](OC(C)=O)CCC4(C)C3C[C@H](O)C21C (some centres not stated)
not listed: [14] | [15]
inactive: all other assays above

O=C(c1ccccn1)N(Cc1cccs1)C1(C(=O)NC2CCCCC2)CCCCC1
not listed: [14] | [15]
inactive: all other assays above

CC(=O)NC[C@H]1CN(c2ccc(N3CCSCC3)c(F)c2)C(=O)O1
not listed: [14] | [15]
inactive: all other assays above

CCCCc1ccc(NS(=O)(=O)c2ccc(F)cc2)cc1
not listed: [14] | [15]
inactive: all other assays above

CCCNCCc1ccc(NS(=O)(=O)c2ccc(OC(F)(F)F)cc2)cc1
not listed: [14] | [15]
inactive: all other assays above

CC#C[C@@H](CC(=O)O)c1ccc(OCc2ccc(CN3CCC4(C=Cc5ccccc54)CC3)s2)cc1
not listed: [14] | [15]
inactive: all other assays above

CC(C)c1cc(-c2ccc(F)c3ccccc23)nc(N)n1
not listed: [14] | [15]
inactive: all other assays above
